# Laboratory results as given in article PMC8222333, “AsCas12a ultra nuclease facilitates the rapid generation of therapeutic cell medicines”.
# Substitutions are numbered along the chain they refer to.
# B1: GGCT (dsDNA)
# DNA 1: GCTATCTAGTGCTCAGTACGCACTGGGCTAGGAAACTTCTGGCAGGACCAGGTCATGAGATCGGAAGAGCACACGTCTGAACTCCAGTCA
# DNA 2: TGACTGGAGTTCAGACGTGTGCTCTTCCGATCTCATGACCTGGTCCTGCCAGAAGTTTCCTAGCCCAGTGCGTACTGAGCACTAGATAGC
# RNA: AAUUUCUACUCUUGUAGAUAGGAAACUUCUGGCAGGACC
# B2: GGGT (dsDNA)
# DNA 1: B1 DNA 1 with C28G
# DNA 2: B1 DNA 2 with G63C
# RNA: B1 RNA
# B3: TACC (dsDNA)
# DNA 1: B1 DNA 1 with G26T, G27A, T29C
# DNA 2: B1 DNA 2 with A62G, C64T, C65A
# RNA: B1 RNA
# B4: TACG (dsDNA)
# DNA 1: B1 DNA 1 with G26T, G27A, T29G
# DNA 2: B1 DNA 2 with A62C, C64T, C65A
# RNA: B1 RNA
# B5: TAGT (dsDNA)
# DNA 1: B1 DNA 1 with G26T, G27A, C28G
# DNA 2: B1 DNA 2 with G63C, C64T, C65A
# RNA: B1 RNA
# B6: TAAC (dsDNA)
# DNA 1: B1 DNA 1 with G26T, G27A, C28A, T29C
# DNA 2: B1 DNA 2 with A62G, G63T, C64T, C65A
# RNA: B1 RNA
# B7: TACA (dsDNA)
# DNA 1: B1 DNA 1 with G26T, G27A, T29A
# DNA 2: B1 DNA 2 with A62T, C64T, C65A
# RNA: B1 RNA
# B8: GTGG (dsDNA)
# DNA 1: B1 DNA 1 with G27T, C28G, T29G
# DNA 2: B1 DNA 2 with A62C, G63C, C64A
# RNA: B1 RNA
# B9: TAGG (dsDNA)
# DNA 1: B1 DNA 1 with G26T, G27A, C28G, T29G
# DNA 2: B1 DNA 2 with A62C, G63C, C64T, C65A
# RNA: B1 RNA
# B10: GGTG (dsDNA)
# DNA 1: B1 DNA 1 with C28T, T29G
# DNA 2: B1 DNA 2 with A62C, G63A
# RNA: B1 RNA
# B11: TAAG (dsDNA)
# DNA 1: B1 DNA 1 with G26T, G27A, C28A, T29G
# DNA 2: B1 DNA 2 with A62C, G63T, C64T, C65A
# RNA: B1 RNA
# B12: TAAT (dsDNA)
# DNA 1: B1 DNA 1 with G26T, G27A, C28A
# DNA 2: B1 DNA 2 with G63T, C64T, C65A
# RNA: B1 RNA
# B13: TAGC (dsDNA)
# DNA 1: B1 DNA 1 with G26T, G27A, C28G, T29C
# DNA 2: B1 DNA 2 with A62G, G63C, C64T, C65A
# RNA: B1 RNA
# B14: GTCG (dsDNA)
# DNA 1: B1 DNA 1 with G27T, T29G
# DNA 2: B1 DNA 2 with A62C, C64A
# RNA: B1 RNA
# B15: GTAG (dsDNA)
# DNA 1: B1 DNA 1 with G27T, C28A, T29G
# DNA 2: B1 DNA 2 with A62C, G63T, C64A
# RNA: B1 RNA
# B16: GTCC (dsDNA)
# DNA 1: B1 DNA 1 with G27T, T29C
# DNA 2: B1 DNA 2 with A62G, C64A
# RNA: B1 RNA
# B17: GGGC (dsDNA)
# DNA 1: B1 DNA 1 with C28G, T29C
# DNA 2: B1 DNA 2 with A62G, G63C
# RNA: B1 RNA
# Target: dAsCas12a S542R (Acidaminococcus sp., UniProt U2UMQ6 1-1307, S542R;D908A;E993A;D1235A)
# Assay: Spec-seq (native PAGE EMSA with sequencing of bound and unbound); 25 mM Tris-HCl pH 7.4, 150 mM KCl, 5 mM MgCl2, 10% glycerol, 1 mM DTT, 40 ng/uL salmon sperm DNA; 400 nM Cas12a, 480 nM crRNA, 50 nM library, 37 C 1 h; native PAGE at room temperature; high values mean tight binding
# Details: protein: recombinant
# 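Further: relative affinity from the bound to unbound sequence frequency ratio in Spec-seq.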
row,Binder,binding signal
1,B1,-8.78 lnKA
2,B2,-8.85 lnKA
3,B3,-7.06 lnKA
4,B4,-7.71 lnKA
5,B5,-8.48 lnKA
6,B6,-8.34 lnKA
7,B7,-7.41 lnKA
8,B8,-8.13 lnKA
9,B9,-8.66 lnKA
10,B10,-8.15 lnKA
11,B11,-8.68 lnKA
12,B12,-8.37 lnKA
13,B13,-8.4 lnKA
14,B14,-6.96 lnKA
15,B15,-8.28 lnKA
16,B16,-5.08 lnKA
17,B17,-8.77 lnKA

# Target: d-enCas12a (Acidaminococcus sp., UniProt U2UMQ6 1-1307, E174R;S542R;K548R;D908A;E993A;D1235A)
# Assay: as above
# Details: protein: recombinant
row,Binder,binding signal
1,B1,-5.68 lnKA
2,B2,-5.77 lnKA
3,B3,-1.02 lnKA
4,B4,-3.12 lnKA
5,B5,-5.67 lnKA
6,B6,-4.66 lnKA
7,B7,-1.33 lnKA
8,B8,-5.91 lnKA
9,B9,-5.6 lnKA
10,B10,-4.86 lnKA
11,B11,-5.56 lnKA
12,B12,-5.67 lnKA
13,B13,-5.51 lnKA
14,B14,-4.39 lnKA
15,B15,-5.83 lnKA
16,B16,-1.42 lnKA
17,B17,-5.93 lnKA

# Target: d-enCas12a-Ultra (Acidaminococcus sp., UniProt U2UMQ6 1-1307, E174R;S542R;K548R;M537R;F870L;D908A;E993A;D1235A)
# Assay: as above
# Details: protein: recombinant
row,Binder,binding signal
1,B1,-2.87 lnKA
2,B2,-3.46 lnKA
3,B3,-0.362 lnKA
4,B4,-0.852 lnKA
5,B5,-3.31 lnKA
6,B6,-2.03 lnKA
7,B7,-0.355 lnKA
8,B8,-3.47 lnKA
9,B9,-3.37 lnKA
10,B10,-1.95 lnKA
11,B11,-3.25 lnKA
12,B12,-3.27 lnKA
13,B13,-3.07 lnKA
14,B14,-1.21 lnKA
15,B15,-3.32 lnKA
16,B16,-0.355 lnKA
17,B17,-3.41 lnKA
